The full list was thinned out, with hits kept by preference.
Pf Dd2 growth = qHTS Primary assay for Inhibitors of Plasmodium falciparum Dd2 growth in vitro; P. falciparum Dd2 growth, SYBR Green, 72 h; Potency, µM (doses to about 28.9 µM), for inactives: at the top dose activity, negative = inhibition, most hits filed as inhibitors; 120,000 tested, 4.3% active; AID 1347417, 2020; active = well fitted inhibition curve with a large enough effect;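 note: plate controls were DMSO vehicle for no effect and reference drug for full effect; nearly all actives have a fitted effect of over 65% in size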
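Infected erythrocytes (Dd2, 0.3% parasitemia, 2.5% hematocrit final) are added to compound in RPMI-1640/Albumax II medium, grown 72 h at 37C in low oxygen, then lysed with saponin/Triton-X containing SYBR Green and read by fluorescence.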
The depositor's hits bear a star; i = inactive; [ ] = another dose, or the depositor's remark. Potency is the fitted concentration of half-maximal effect.

SMILES	Pf Dd2 growth
CCc1nnsc1C(=O)N1CCCC(c2nccn2Cc2cccnc2)C1 (stereo not drawn)	-1%
COCCNc1ncccc1-c1noc([C@@H]2CCCN2C2CCC2)n1	-18%[44.1 µM]
CCc1ccc(CNC(=O)c2cc3c(=O)oc4ccc(C)cc4c3s2)cc1	60%
CCN1CCN(C2(C(=O)N3CCC(OC)CC3)Cc3ccccc3C2)CC1	i
O=C(Nc1ccc(-c2cn3cccnc3n2)cc1)c1cc(Br)ccc1Cl	i
CCOc1ccc(C2CC(=O)Nc3[nH]ncc32)c(OCC)c1C (stereo not drawn)	-17%
O=[N+]([O-])c1ccc(-c2ncc[nH]2)cc1	-21%[44.1 µM]
COc1ccc(-c2noc(-c3ccccc3OCC(=O)Nc3ccc(C(C)=O)cc3)n2)cc1	15%
Cc1ccc(CNC(=O)c2ccc3c(=O)n(-c4ccccc4)c(=O)[nH]c3c2)cc1	34%
Cc1onc(C(=O)N2CCc3c(c(-c4nncn4-c4ccccc4)nn3C)C2)c1CN1CCCCC1	-30%
COc1ccc(Nc2ccc3nnc(-c4ccccn4)n3n2)cc1	i
Cc1ccc(OCc2cc(C(=O)N(C)Cc3ccccn3)no2)cn1	0%
CC1CCCN(C(=O)c2ccc(CSc3nc4ccncc4n3Cc3ccccc3)cc2)C1 (stereo not drawn)	11µM*
COc1ccc2c(c1)c1c(c(=O)n(-c3ccc(F)c(Cl)c3)c(=O)n1Cc1ccccc1F)n2C	16%
COCC(=O)Nc1ccc([C@@H](O)[C@H]2COCC(=O)N2Cc2ccccc2)cc1	i
CC(C)(C)CC(=O)NC1CC(=O)N(c2ccc3c(c2)OCCO3)C1 (stereo not drawn)	29%
Cc1cc(NC(=O)CCn2c(=O)c3cccn3c3cccnc32)ccc1Br	2%
COc1cccc(C(=O)N2CCC(N3C[C@H](O)C[C@H]3C(=O)N3CCc4ccccc43)CC2)c1	2.5µM*
FC(F)Oc1ccccc1CN1CCCC12CCN(c1ncccn1)CC2	i
Cc1cc(C)c(NC(=O)CSc2ccc(-c3ccccn3)nn2)c(C)c1	i
CC1=C(C(=O)OC(C)C)C(c2cccc(F)c2)N2C(CC(=O)NCc3ccco3)=CSC2=N1 (stereo not drawn)	-16%
CSCCC(NS(=O)(=O)c1ccc2c(c1)oc(=O)n2C)C(=O)Nc1ccc(F)c(Cl)c1 (stereo not drawn)	10%
CCn1cc(S(=O)(=O)N2CCC3(CC2)N(CCOC)C(=O)CS3=O)cn1 (stereo not drawn)	3%
CCC1CN(C(=O)N2CCC(C(=O)NCCC3=CCCCC3)CC2)c2cc(C)ccc2O1 (stereo not drawn)	13µM*
COc1ccc(C(=O)NC2CC2)c(OC2CCN(Cc3cccc(SC)c3)CC2)c1	-15%
SMILES	Pf Dd2 growth
COc1ccccc1N1CCN(Cc2ccc(=O)n(C)c2)CC1	4%
Cn1nccc1C(=O)N1CCC(N2C(=O)C3(CCCCC3)C2c2ccccc2)CC1 (stereo not drawn)	i
CN(C)C(=O)N1CCc2nc(-c3ccccc3)nc(-c3ccc(Cl)cc3)c2C1	i
COc1ccc(-c2nc(C3CC3)nc3c2CCN(Cc2ccc(F)cc2)CC3)cc1	7.1µM*
CCN(C(=O)c1nn(-c2ccc(OC)c(Cl)c2)c(=O)c2c1c1ccccc1n2C)c1cc(OC)ccc1OC	7.9µM*
Cc1c(Cl)cccc1NC(=O)C(C)n1c(=O)cc(-c2ccccc2)c2c(C)nn(C)c21 (stereo not drawn)	i
COc1ccc(CN2Cc3[nH]cnc3C[C@H]2C(=O)NCc2ccc(C#N)cc2)c2ccccc12	-12%
Cc1cc(C(=O)N2CC(Oc3ccc(-c4nc(-c5ccccc5)no4)cc3)C2)n(C)n1	-29%[5.79 µM]
COc1ncccc1-c1cnc2[nH]cc(CC(=O)Nc3ccccc3)c2c1	i
CC(C)(C(=O)N1Cc2cnn(Cc3ccc(F)cc3)c2C1)c1ccccc1	-13%
COc1ccc(NC(=O)c2nc(S(C)(=O)=O)ncc2N(Cc2ccc(C)cc2)Cc2ccco2)cc1Cl	10µM*
CN(Cc1cccnc1)C(=O)C1CCCCC(=O)N1C (stereo not drawn)	25%
COc1ccc(N2C(=O)CSC23C(=O)N(Cc2ccc(C)cc2)c2ccccc23)cc1Cl (stereo not drawn)	-19%
Cc1ccc(NC(=O)C(=O)NCC(c2cccnc2)N2CCN(Cc3ccccc3)CC2)cc1C (stereo not drawn)	5.6µM*
NCC(=O)N1Cc2ccccc2CC2(CCN(CC3CCNC3)C2)C1 (stereo not drawn)	15%
COCCn1c(COc2ccc3c(c2)ncn3C)nnc1C1CC(N)C1 (stereo not drawn)	-17%
COc1ccc(-c2nc(-c3ccccc3)nc3c2CN(C(=O)Cc2ccccn2)CC3)cc1	5.6µM*
CCOc1cc(=O)n2c(c1C(=O)NC1CCN(Cc3ccccc3)CC1)CCCCC2	i
O=C(Cn1ncc2c3ccccc3n(Cc3ccc(F)cc3)c2c1=O)NCCC1=CCCCC1	43%[0.594 µM]
CSc1ccccc1-c1nc(C2CCOC2)no1 (stereo not drawn)	-4%
